Data on 51 molecules can be found in ChEMBL document CHEMBL3988442, “University of Dundee, Small-Polar-MMV Screening Library” (2021).

The target in assay [1] is T1, Aspartate--tRNA(Asp/Asn) ligase (Mycobacterium tuberculosis (strain ATCC 25618 / H37Rv)) (UniProt P9WFW3). Note: in the data most compounds retested in dose-response had high values.
T1 sequence (whole entry): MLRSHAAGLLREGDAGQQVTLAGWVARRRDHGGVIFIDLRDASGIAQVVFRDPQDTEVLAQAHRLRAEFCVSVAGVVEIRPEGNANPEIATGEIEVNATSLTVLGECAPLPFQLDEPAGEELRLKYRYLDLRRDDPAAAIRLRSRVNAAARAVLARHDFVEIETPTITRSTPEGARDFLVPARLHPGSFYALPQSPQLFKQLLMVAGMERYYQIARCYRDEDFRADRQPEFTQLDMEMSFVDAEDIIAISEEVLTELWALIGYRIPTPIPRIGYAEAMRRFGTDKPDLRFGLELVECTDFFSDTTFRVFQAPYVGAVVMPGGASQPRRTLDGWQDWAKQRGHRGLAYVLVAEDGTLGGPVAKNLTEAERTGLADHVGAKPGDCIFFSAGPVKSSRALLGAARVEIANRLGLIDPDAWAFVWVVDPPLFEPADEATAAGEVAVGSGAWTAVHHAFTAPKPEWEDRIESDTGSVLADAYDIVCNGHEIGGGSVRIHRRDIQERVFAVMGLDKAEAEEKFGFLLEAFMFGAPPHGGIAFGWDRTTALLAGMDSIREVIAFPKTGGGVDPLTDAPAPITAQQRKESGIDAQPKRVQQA
Nature of the assay: Assay for Asp RNA synthetase-1 from Mycobacterium tuberculosis. Set-up: scale not given: direction of the effect not stated beside the values. It counts as functional. The note with it: 30 µM.

Assay [2] has as its target Shiga toxin 2 (Escherichia coli O157:H7) (UniProt P09385+P09386). Put plainly: E. coli 0.157:H7 Shiga Toxin SOP - stx2 screening assay. In kind it is functional. The arrangement: scale not given: direction of the effect not stated beside the values. The note with it: 30 µM.

`COc1ccc(C)cc1CN(C)Cc1nc2c(cnn2C)c(=O)[nH]1`: the Percent Effect in assay [1] turned out to be 1.01%; in assay [2] it was 46.7%.

With `O=C1COC2(CCN(C(=O)c3ccco3)CC2)CN1Cc1cccnc1`, the Percent Effect was -2.62% in assay [1] and -14.9% in assay [2].

In the case of `CCn1ncc2c1CCCC2NCc1cccc2c1OCCO2` (configuration not stated), the Percent Effect was -2.02% in assay [1] and -6.1% in assay [2].

As to `O=C(Nc1nnc(C2CC2)s1)NC1CCN(Cc2ccccc2)C1` (configuration not stated), the Percent Effect in assay [1] was -0.344%; in assay [2] it was -174%.

With `Cc1cc(CN2CCN(CCOc3cccc(C#N)c3)CC2)no1`, the Percent Effect was determined as 2.73% in assay [1] and 20.5% in assay [2].

Turning to `COCCNC(=O)c1ccc(C)c(-n2cccc2)c1`, the Percent Effect in assay [1] was -0.779%; in assay [2] it was -6.48%.

As to `Cc1cc(NC(=O)CN2CCn3c(nnc3C(C)C)C2)no1`, the Percent Effect was -3.23% in assay [1] and -39.9% in assay [2].

Take `Oc1nc(N2CCOCC2)nc2c1CCN(Cc1cccnc1)CC2`: the results for the Percent Effect in assay [1] and in assay [2] were 0.849% and -13.5%, respectively.

Turning to `Cn1cnnc1C1CCCN(C(=O)c2cnc3ccccc3n2)C1` (configuration not stated), the figures for the Percent Effect in assay [1] and in assay [2] were -1.76% and 36.5%, respectively.

On to `O=C(NCCCN1CCOCC1)Nc1cnc2cc(Cl)ccc2c1O`, for which the Percent Effect in assay [1] was 1.35%; in assay [2], -13.4%.

As for `COc1ccc(C2CCCN2C(=O)NCCNc2ncccn2)cc1` (configuration not stated), the results for the Percent Effect in assay [1] and in assay [2] were 10.2% and -17.2%, respectively.

Regarding `COc1ccnc(N2CCN(C(=O)CCc3nccs3)CC2)n1`, the Percent Effect was -1.19% in assay [1] and -2.92% in assay [2].

Turning to `CCc1cc(C(F)(F)F)c2c(C)nn(CC(=O)O)c2n1`, the Percent Effect in assay [1] is -5.37%; in assay [2], 14.6%.

In the case of `O=C(CS(=O)(=O)CC1CCCCC1)NC1CCCCNC1=O` (configuration not stated), the Percent Effect in assay [1] is -4.37%; in assay [2], -23%.

`c1cnn(CC2CN(Cc3nc(-c4ccsc4)no3)CCO2)c1` (configuration not stated): the Percent Effect in assay [1] was -2.68%; in assay [2], 35%.

With `CCc1nc(CC(=O)N2CCOCC2c2ncon2)cs1` (configuration not stated), the values for the Percent Effect in assay [1] and in assay [2] were 1.11% and 11.7%, respectively.

`CC(=O)N1CCCC1c1nccc(C)n1` (configuration not stated): the Percent Effect in assay [1] was determined as 0.191%; in assay [2], 0.898%.

For `Cc1ccc(CN2CCC(F)(F)C3(CCN(c4cnccn4)C3)C2)o1` (configuration not stated), the Percent Effect was 5.56% in assay [1] and -6.62% in assay [2].

Regarding `COc1ccccc1OCC(=O)Nc1ncccc1OC(F)F`, the Percent Effect in assay [1] was 3.04%; in assay [2], -12%.

In the case of `CC(C)c1nc2c(n1C)CCN(Cc1nc(-c3ccsc3)no1)C2`, the Percent Effect in assay [1] was -3.99%; in assay [2] it was -3.44%.

For the molecule `O=C(NCc1cc[nH]n1)NC1CCCN(c2ncccn2)C1` (configuration not stated), the Percent Effect in assay [1] was -4.43%; in assay [2], -3.98%.

For the molecule `O=C(CN1CCCC1Cn1cncn1)Nc1cccnc1` (configuration not stated), the Percent Effect in assay [1] was found to be 1.28%; in assay [2] it was 9.88%.

As for `Cc1noc2nc(C3CCN(CC4=CCCOC4)CC3)cc(C(F)F)c12`, the Percent Effect was 12.2% in assay [1] and -23.1% in assay [2].

In the case of `Cc1cnc(CN(C)C2CCN(CCc3cnn(C)c3)C2)o1` (configuration not stated), the Percent Effect in assay [1] is -2.22%; in assay [2] it was 9.7%.

Take `CSc1ccc(-c2nc(CN3CCC(NC(C)=O)C3)c(C)o2)cc1` (configuration not stated): the Percent Effect is 2.73% in assay [1] and -5.95% in assay [2].

For `O=C(Cc1ccc2c(c1)OCCO2)NC1CCCC1`, the values for the Percent Effect in assay [1] and in assay [2] were -0.698% and 3.29%, respectively.

For `Cn1cnnc1C1CCCN(C(=O)NCc2ccc3c(c2)OCO3)C1` (configuration not stated), the Percent Effect is -2.83% in assay [1] and 7.83% in assay [2].

As for `COc1c(C)cnc(CN2CCC(C(=O)N(C)C)CC2)c1C`, the Percent Effect in assay [1] was -0.91%; in assay [2], 10.2%.

`NCc1cn(-c2ccccc2C(=O)NCc2cccc(Cl)c2)cn1`: the results for the Percent Effect in assay [1] and in assay [2] were -0.574% and 40.7%, respectively.

For the molecule `CCn1nc2c(cc1=O)CN(Cc1nc(CCOC)no1)CC2`, the Percent Effect in assay [1] is 2.21%; in assay [2], -7.6%.

Turning to `CCn1cc(CN2CCc3nc(N4CCOCC4)nc(O)c3CC2)cn1`, the results for the Percent Effect in assay [1] and in assay [2] were -1.83% and -19.4%, respectively.

Take `COc1ccccc1CC1CCCN(CCC#N)C1` (configuration not stated): the Percent Effect is -3.31% in assay [1] and 32.8% in assay [2].

As for `CCN(CC)C(=O)c1ccn(COc2ccccc2)n1`, the Percent Effect was -2.64% in assay [1] and 4.36% in assay [2].

For the molecule `Cc1cccc(CN2CCc3nnc(CN4CCCC4=O)n3CC2)n1`, the Percent Effect in assay [1] was -2.89%; in assay [2], 3.17%.

Consider `CC(C)c1nnc2n1CCN(CC(=O)Nc1nncs1)C2`, for which the Percent Effect is -2.1% in assay [1] and 10% in assay [2].

As for `Cc1cc(C)n(CC2CCCN2CC(=O)N(C)C)n1` (configuration not stated), the Percent Effect was -2.12% in assay [1] and 10.1% in assay [2].

`COC(=O)Cn1c(=O)nc2n1C(=O)N(c1ccccc1)C2`: the Percent Effect is 1.18% in assay [1] and -22.6% in assay [2].

As to `Cc1nc(CN2CCCN(C(=O)c3ccccn3)CC2)oc1C`, the Percent Effect in assay [1] is -0.692%; in assay [2] it was 25.9%.

Turning to `c1cnnc(N2CCCC2CNc2nc3ccccc3o2)c1` (configuration not stated), the Percent Effect in assay [1] is -3.6%; in assay [2], -10.1%.

`Cc1cc(C)n(CC2CN(CCOc3cccc(C#N)c3)CCO2)n1` (configuration not stated): the Percent Effect in assay [1] is 4.21%; in assay [2], 33%.

Consider `O=C(C[C@@H]1COC[C@H]2CN(Cc3ccc(F)cc3)C[C@@H]12)N1CCCCO1`, for which the Percent Effect in assay [1] was 3.14%; in assay [2], -37.2%.

As to `CCOCCCC(=O)NCCC(=O)N1CCN(c2ccccn2)CC1`, the Percent Effect is 0.809% in assay [1] and -65.6% in assay [2].

For the molecule `Cc1ccc(-c2noc(CN3CCOC(Cn4cncn4)C3)n2)cc1` (configuration not stated), the results for the Percent Effect in assay [1] and in assay [2] were 3.79% and 5.98%, respectively.

Consider `O=C(c1ccnnc1)N1C[C@@H](OCC2CCOCC2)[C@H]2OCCC[C@H]21`, for which the Percent Effect in assay [1] is -5.57%; in assay [2], -14.6%.

Consider `CCCN(CC(=O)NC)C(=O)c1ccc(-c2ccsc2)nc1C`, for which the Percent Effect in assay [1] is -3.29%; in assay [2] it was -2.59%.

On to `COc1ccc(C2=CCN(C(=O)C3CCN(C)C(=O)C3)CC2)cc1` (configuration not stated), for which the Percent Effect is 3.17% in assay [1] and 27.5% in assay [2].

As to `Cn1cc(-c2nc(CN3CCN(CCO)CC3)cs2)cn1`, the Percent Effect in assay [1] was -2.15%; in assay [2] it was 22.1%.

For `Cc1cc(C)n(CC2CCCN2C(=O)CCCc2ccccn2)n1` (configuration not stated), the Percent Effect was -1.59% in assay [1] and 31.8% in assay [2].

Take `CNC(=O)c1cc2c(nc1N(C)C)CCN(S(=O)(=O)CC(C)C)CC2`: the Percent Effect in assay [1] is -0.801%; in assay [2], -2.65%.

On to `CC(=O)Nc1nc(C(=O)NC(C)c2ccc3c(c2)OCCO3)cs1` (configuration not stated), for which the Percent Effect in assay [1] was -1.73%; in assay [2] it was 7.36%.

Regarding `Cc1noc(C)c1CN1CC2(CCN(C(=O)c3c[nH]cn3)C2)CC1=O` (configuration not stated), the Percent Effect was 0.582% in assay [1] and -14.1% in assay [2].
